Values without a mark were called inactive. Entries that show only a call come without a potency. The source made the active and inactive calls. Unless noted, the call rests on the fitted dose curve; in most records, active means well fitted curve in the direction sought with a large enough effect in the repeat runs; inconclusive means weak or mixed curves; inactive means no such curve, though single readings can be large; an effect the other way counts as inactive or inconclusive.
Assays:
[1] = qHTS assay for small molecule agonists of the p53 signaling pathway - cell viability (AID 651633; calls by dose curve; further: nearly all actives have a fitted effect of over 30% in size; further: potency means the concentration at half of the fitted maximal effect)
Procedure, shortened: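 p53RE-bla cells, seeded at 4,000 per well and rested 5 h at 37 C/5% CO2, received compounds in DMSO for 16 h at 37 C. CellTiter-Glo was then added, and luminescence was read after 30 min at room temperature to gauge cytotoxicity.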

[2] = qHTS assay for small molecule disruptors of the mitochondrial membrane potential - cell viability (AID 720634; calls by dose curve;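 further: human HepG2 liver cancer cells; series mostly up to about 83 µM; nearly all actives have a fitted effect of over 20% in size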)
Procedure, shortened: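 Cells: HepG2, 2,000/well, attached overnight. Compound 1 hr, 37 C/5% CO2. +m-MPI dye, +CellTiter-Glo 30 min RT. Readout: luminescence (ATP).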

[3] = qHTS assay for small molecule disruptors of the mitochondrial membrane potential (AID 720635); further: potency means the concentration at half of the fitted maximal effect
Procedure, shortened: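 HepG2 cells (2,000/well) attached overnight at 37C, then took compound for 1 hr at 37C, 5% CO2. Mito-MPS dye was added for 30 min; fluorescence was read at 490/535 nm (monomers) and 540/590 nm (aggregates).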

[4] = qHTS assay to test for compound auto fluorescence at 590 nm (red) in HepG2 cells (AID 720674)
Procedure, shortened: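 Compound auto-fluorescence is scored relative to Rose Bengal sodium, measured at 540/590 nm in live HepG2 cultures after 1 hr compound contact (37 C, 5% CO2).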

[5] = qHTS assay to test for compound auto fluorescence at 535 nm (green) in HepG2 cells (AID 720675)
[6] = qHTS assay to test for compound auto fluorescence at 460 nm (blue) in HEK293 cells (AID 720678)
Procedure, shortened: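 Blue-channel (Ex/Em 405/460 nm) intensity measured in HEK293 cultures after overnight compound exposure at 37C; signal expressed relative to triamterene. Cells plated 2,000 per well in 10% dialyzed FBS medium and allowed 4-5 hr to attach.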

[7] = qHTS assay to test for compound auto fluorescence at 590 nm (red) in HEK293 cells (AID 720679)
Procedure, shortened: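 Red-channel autofluorescence (Ex/Em 540/590 nm; Rose Bengal sodium reference) was measured after overnight 37C, 5% CO2 exposure of attached HEK293 cells, 2,000 per well in medium with 10% dialyzed FBS.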

[8] = qHTS assay to test for compound auto fluorescence at 535 nm (green) in HEK293 cells (AID 720680)
[9] = qHTS assay to test for compound auto fluorescence at 460 nm (blue) in HEK293 cell free culture (AID 720681)
Procedure, shortened: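 Test compounds were pinned into cell-free culture medium (DMEM with 10% FBS) and fluorescence was read directly at Ex/Em 405/460 nm. Signals were expressed as fluorescence equivalents of triamterene, with DMSO vehicle as control.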

[10] = qHTS assay to test for compound auto fluorescence at 535 nm (green) in HEK293 cell free culture (AID 720682)
Procedure, shortened: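 Each library compound, or DMSO control, is added by pintool to medium alone, comprising DMEM and 10% FBS. Emission at 535 nm following 485 nm excitation is quantified against fluorescein.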

[11] = qHTS assay to test for compound auto fluorescence at 590 nm (red) in HEK293 cell free culture (AID 720683)
Procedure, shortened: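 Tox21 10K library compounds were pinned into cell-free DMEM with 10% FBS and fluorescence was read at excitation 540 nm. Activity is expressed as Rose Bengal sodium equivalency.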

[12] = qHTS assay to test for compound auto fluorescence at 590 nm (red) in HepG2 cell free culture (AID 720684)
Procedure, shortened: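 Measured in medium alone (MEM containing 10% FBS) following pintool addition of compound; emission at 590 nm with 540 nm excitation, referenced to Rose Bengal sodium.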

[13] = qHTS assay to test for compound auto fluorescence at 460 nm (blue) in HepG2 cell free culture (AID 720685)
Procedure, shortened: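 Compound (23 nL) or DMSO pinned into cell-free MEM with 10% FBS; blue fluorescence read at 405/460 nm excitation/emission, expressed as auto-fluorescence equivalency to triamterene.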

[14] = qHTS assay to test for compound auto fluorescence at 535 nm (green) in HepG2 cell free culture (AID 720686)
[15] = molecular target: Glucocorticoid receptor (Homo sapiens) (UniProt P04150); test: qHTS assay to identify small molecule antagonists of the glucocorticoid receptor (GR) signaling pathway (AID 720692; active means well fitted inhibition curve with a large enough effect in the signal ratio in the repeat runs, not every such curve was filed as active; inconclusive means weak or mixed curves, or effect the other way; inactive means no such curve, though single readings can be large or run the other way; the % refers to the signal ratio)
Chain of Glucocorticoid receptor (Homo sapiens) (P04150 whole entry, looked up): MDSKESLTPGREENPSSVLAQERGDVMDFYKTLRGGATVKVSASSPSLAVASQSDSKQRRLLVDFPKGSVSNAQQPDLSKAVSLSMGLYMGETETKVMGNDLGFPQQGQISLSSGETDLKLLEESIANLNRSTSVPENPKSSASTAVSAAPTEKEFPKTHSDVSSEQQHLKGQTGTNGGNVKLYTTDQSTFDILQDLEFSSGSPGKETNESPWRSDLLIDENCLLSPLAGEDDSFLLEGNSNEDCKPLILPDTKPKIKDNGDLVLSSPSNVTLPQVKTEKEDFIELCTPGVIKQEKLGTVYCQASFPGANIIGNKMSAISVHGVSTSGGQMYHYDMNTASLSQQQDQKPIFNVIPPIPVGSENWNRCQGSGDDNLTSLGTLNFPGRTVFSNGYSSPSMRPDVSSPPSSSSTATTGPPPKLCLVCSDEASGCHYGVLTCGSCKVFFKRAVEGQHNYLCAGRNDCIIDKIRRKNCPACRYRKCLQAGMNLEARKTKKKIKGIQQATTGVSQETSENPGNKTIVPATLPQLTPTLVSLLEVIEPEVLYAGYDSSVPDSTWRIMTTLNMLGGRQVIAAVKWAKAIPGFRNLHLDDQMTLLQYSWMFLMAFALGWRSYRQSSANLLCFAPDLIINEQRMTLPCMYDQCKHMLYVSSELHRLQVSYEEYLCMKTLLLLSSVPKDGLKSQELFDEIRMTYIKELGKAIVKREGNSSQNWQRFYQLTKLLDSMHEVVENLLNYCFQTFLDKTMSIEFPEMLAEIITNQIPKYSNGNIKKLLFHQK
Procedure, shortened: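 HeLa GR-bla cells; cmpd + dex 5 nM final, 18 h 37 C; LiveBLAzer B/G FRET substrate 2 h RT; fluorescence intensity read. Antagonist mode, qHTS.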

[16] = qHTS assay for small molecules that induce genotoxicity in human embryonic kidney cells expressing luciferase-tagged ATAD5 - cell viability (AID 651634; calls by dose curve; further: nearly all actives have a fitted effect of over 25% in size; further: potency means the concentration at half of the fitted maximal effect)
Procedure, shortened: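 Fluorescence from CellTiter-Fluor, reporting protease activity within live cells, served as the viability read-out. HEK293T cells carrying luciferase-tagged ATAD5 had been treated with compound for 15.5 hr at 37C.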

[17] = qHTS assay to test for compound auto fluorescence at 460 nm (blue) in HepG2 cells (AID 720687)
Procedure, shortened: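 Cells (2,000/well in MEM with 10% FBS) attached overnight at 37 C, then were exposed to compound or DMSO for 1 hr at 37 C, 5% CO2. Fluorescence read at Ex/Em 405/460 nm, expressed as triamterene-equivalent signal.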

[18] = molecular target: Glucocorticoid receptor (Homo sapiens) (UniProt P04150); test: qHTS assay to identify small molecule agonists of the glucocorticoid receptor (GR) signaling pathway (AID 720691; active means well fitted activation curve with a large enough effect in the signal ratio in the repeat runs, not every such curve was filed as active; inconclusive means weak or mixed curves, or effect the other way; inactive means no such curve, though single readings can be large or run the other way; the % refers to the signal ratio; further: potency means the concentration at half of the fitted maximal effect)
Procedure, shortened: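 Fluorescence intensity from LiveBLAzer B/G FRET substrate (2 h, room temperature) reports beta-lactamase expression driven by the glucocorticoid response element in GR-bla HeLa cells after 18 h compound exposure at 37 C.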

[19] = qHTS assay for small molecules that induce genotoxicity in human embryonic kidney cells expressing luciferase-tagged ATAD5 (AID 651632); further: nearly all actives have a fitted effect of over 15% in size
Procedure, shortened: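 ATAD5-luc HEK293T, 2,000 cells/well; cpd or DMSO pin-transferred; 16 hr, 37C/5% CO2; Amplite 30 min RT; luminescence.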

SMILES	Potency [1]	Potency [2]	Potency [3]	outcome [4]	outcome [5]	Potency [6]	outcome [7]	outcome [8]	Potency [9]	outcome [10]	outcome [11]	outcome [12]	Potency [13]	outcome [14]	Potency [15]	Potency [16]	Potency [17]	Potency [18]	Potency [19]
COCCOC	inactive	inactive	inactive	inactive	inactive	inactive	inactive	inactive	inactive	inactive	inactive	inactive	inactive	inactive	inactive				
OC/C(Br)=C(\Br)CO	inactive	inactive		inactive	inactive	inactive	inactive	inactive	inactive	inactive	inactive	inactive	inactive	inactive	inactive	inactive	inactive	inactive	
CCOC(=O)CC(=O)C(=O)OCC	inactive		inactive	inactive	inactive	inactive	inactive	inactive	inactive	inactive	inactive	inactive	inactive	inactive		inactive	inactive		
CCCc1c(OCCCOc2ccc(OCC(=O)O)cc2)ccc(C(C)=O)c1O				inactive	inactive	inactive	inactive	inactive	inactive	inactive	inactive	inactive	inactive	inactive			inactive		inactive
CCCCN(CCCC)C(=S)SSC(=S)N(CCCC)CCCC	inactive				inactive	inactive	inactive	inactive	inactive	inactive	inactive	inactive	inactive	inactive			inactive		
CCOC(=O)OCC	inactive			inactive	inactive	inactive	inactive	inactive	inactive	inactive	inactive		inactive	inactive		inactive	inactive	inactive	
COc1cc2c(N3CCN(C(=O)Nc4ccc(OC(C)C)cc4)CC3)ncnc2cc1OCCCN1CCCCC1	5.31 µM (active)	inactive	26.6 µM (active)		inactive	inactive	inactive	inactive	inactive	inactive	inactive	inactive	inactive	inactive		29.8 µM (active)	inactive		
CSc1ccc(Oc2ccc(S(N)(=O)=O)cc2CN(C)C)cc1C					inactive	inactive	inactive	inactive	inactive	inactive	inactive		inactive	inactive			inactive	inactive	inactive
C=CC(C)(C)CC(=O)OC	inactive			inactive	inactive	inactive	inactive		inactive	inactive	inactive	inactive	inactive	inactive	inactive	inactive	inactive	inactive	
COc1cc2ncnc(Nc3ccc(F)c(Cl)c3)c2cc1OCCCN1CCOCC1				inactive	inactive	inactive	inactive	inactive	inactive	inactive	inactive	inactive	inactive	inactive				inactive	
C[C@@H]1C[C@H]2[C@@H]3CCC4=CC(=O)C=C[C@]4(C)[C@@]3(F)[C@@H](O)C[C@]2(C)[C@H]1C(=O)CO	inactive	inactive	inactive		inactive	inactive	inactive	inactive	inactive	inactive	inactive		inactive	inactive			inactive	0.0085 µM [inconclusive] (active)	
